Compound activity from PubChem.
A selection: hits, their analogues and other compounds. The true share with any hit is near 18%.
TDP1 cell CPT – qHTS for Inhibitors of human tyrosyl-DNA phosphodiesterase 1 (TDP1): qHTS in cells in presence of CPT; chicken DT40 Tdp1-/-;hTDP1 cells + 20 nM CPT, ATP luminescence, 48 h; Potency, µM (top dose mostly 46.2 µM), inactives show top-dose activity change, negative = growth inhibition, hits mostly inhibitors; 420,000 tested, 12% active; also: nearly all actives have a fitted effect of over 55% in size
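Chicken DT40 Tdp1-/- cells stably complemented with human TDP1 were seeded at 400 cells/well in medium containing 20 nM camptothecin, exposed to pin-transferred compounds, and grown at 37 °C for at least 48 hr. Viability was read as ATP luminescence.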
TDP1 block – qHTS Assay for Inhibitors of Tyrosyl-DNA Phosphodiesterase (TDP1); recombinant TDP1, AlphaScreen DNA substrate cleavage; 350,000 tested, 0.28% active; Potency, µM (titrated, usually from 130 µM), without a hit: at the top dose activity change, negative = inhibition, usual class: inhibitors; also: nearly all actives have a fitted effect of over 40% in size
Target sequence (Q9NUW8 whole entry, looked up): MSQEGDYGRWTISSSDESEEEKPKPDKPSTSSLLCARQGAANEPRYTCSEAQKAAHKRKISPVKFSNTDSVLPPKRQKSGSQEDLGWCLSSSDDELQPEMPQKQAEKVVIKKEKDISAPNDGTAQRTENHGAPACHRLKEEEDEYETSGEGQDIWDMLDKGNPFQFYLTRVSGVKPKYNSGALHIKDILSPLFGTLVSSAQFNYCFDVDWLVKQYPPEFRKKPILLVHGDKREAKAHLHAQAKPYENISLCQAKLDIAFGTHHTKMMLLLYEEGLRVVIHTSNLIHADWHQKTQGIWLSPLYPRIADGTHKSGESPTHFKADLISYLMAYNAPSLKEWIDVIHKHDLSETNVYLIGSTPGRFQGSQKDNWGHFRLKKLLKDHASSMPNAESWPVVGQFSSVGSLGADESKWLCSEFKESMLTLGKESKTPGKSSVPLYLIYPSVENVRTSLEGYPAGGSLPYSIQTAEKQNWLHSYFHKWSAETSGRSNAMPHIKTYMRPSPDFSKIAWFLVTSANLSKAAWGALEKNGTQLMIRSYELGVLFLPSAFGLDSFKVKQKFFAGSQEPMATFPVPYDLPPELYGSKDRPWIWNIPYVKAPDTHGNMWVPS
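Signal: AlphaScreen proximity between streptavidin donor and anti-FITC acceptor beads on intact substrate. Reaction: Tdp1 1 nM, substrate 15 nM final, 5 min RT after 15 min compound preincubation.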
PLK1 PBD inh – qHTS for Inhibitors of PLK1-PDB (polo-like kinase 1 - polo-box domain): Primary Screen; Serine/threonine-protein kinase PLK1 (Homo sapiens), P53350; Plk1 PBD binding of FITC phosphopeptide, fluorescence polarization; Potency, µM, for the others: max response, negative = inhibition, most hits filed as inhibitors; 360,000 tested, 2.8% active; also: series mostly up to about 57 µM; nearly all actives have a fitted effect of over 65% in size
VDR inhibitor – Inhibitors of the vitamin D receptor (VDR): qHTS. Potency, µM, without a hit: max response, negative = inhibition, most hits filed as inhibitors. VDR-SRC2-3 peptide fluorescence polarization, 2 h. AID 504847, 2011. 400,000 tested, 0.93% active. Vitamin D3 receptor (Homo sapiens), P11473
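FP read-out; VDR + SRC2-3 coactivator peptide; 23 nl compound by pintool; 2 h RT incubation; reagents held at 4 deg C, protected from light.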
TDP1 cell noCPT – qHTS for Inhibitors of human tyrosyl-DNA phosphodiesterase 1 (TDP1): qHTS in cells in absence of CPT | DT40 Tdp1-/- hTDP1 cells, no CPT, ATP luminescence, 48 h | Potency, µM (series often up to 46.2 µM), for the others: at the highest dose activity change, negative = growth inhibition, actives largely listed as inhibitors | 420,000 tested, 15% active | AID 686978, 2013; also: nearly all actives have a fitted effect of over 55% in size
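Growth of hTDP1-complemented DT40 Tdp1-knockout cells is measured by ATP luminescence after at least 48 hr compound exposure at 37 °C, with DMSO substituting for the 20 nM CPT used in the parallel screen.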
KAT2A inh – qHTS Assay for Inhibitors of GCN5L2 | 390,000 tested, 0.21% active | Potency, µM (doses to about 58.9 µM), without a hit: at the top dose activity change, negative = inhibition, actives largely listed as inhibitors | Histone acetyltransferase KAT2A (Homo sapiens), Q92830 | AID 504327, 2011 | GCN5L2 HAT assay, ThioGlo1 CoA-SH fluorescence
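GCN5L2 (20nM final) in 50mM HEPES, 0.1mM EDTA pH 7.5, 0.01% Tween-20 was preincubated 15 min at room temperature with compound, then given ThioGlo1 (50uM), H3(1-25) peptide (75uM) and acetyl-CoA (70uM); CoA-thiol fluorescence (Ex340/Em540) was read at 0 and 20 min.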
Starred values were filed as active, the others as inactive; ? = inconclusive; . = not tested or not shown; [ ] = dose if it differs, or a comment. Calls follow the shape of the dose curve; as a rule, active = well fitted curve in the direction sought with a large enough effect; inconclusive = small, poorly fitted or top-dose-only effect, or another doubt; inactive = no such curve, though single readings can be large; an effect the other way counts as inactive or inconclusive. % is scaled to controls: 0 for no effect and ±100 for the full control effect; potency is read from the fitted curve at half-maximal effect.

SMILES | TDP1 cell CPT | TDP1 block | PLK1 PBD inh | VDR inhibitor | TDP1 cell noCPT | KAT2A inh
CN(C)C(CNC(=O)C1CCN(C(=O)/C=C/c2ccccc2)CC1)c1ccccc1 (stereo not drawn) | -2.9% | . | -11.4% | 5.4% | -5.4% | -1.7%
Cc1oc(-c2ccc(C(=O)Nc3cccc(C(F)(F)F)c3)cc2)nc1CSc1ccccc1 | 23.1µM* | 2.8% | . | 3.9% | 16.4µM* | -5.9%
O=C1C=C(c2cc3ccccc3s2)C[C@@H](c2ccc(F)cc2)C1 | ? | 0.5% | 1.9% | 2.7% | ? | -8.0%
CC1(Cc2cc(Cl)ccc2C(F)(F)F)C(=O)Nc2cc(F)ccc21 (stereo not drawn) | 25.9µM* | . | -5.6% | . | 14.6µM* | .
CCC(=O)Nc1cccc2cccnc12 | 12.0% | 0.0% | -20.6% | 2.5% | 2.9% | -3.8%
COc1ccc(CN(C)C(=O)c2ccc(OCC(=O)Nc3cccc(C(F)(F)F)c3)c(OC)c2)c(OC)c1 | ? | . | 4.7% | -3.1% | ? | -14.4%
Cc1ccc2nc(SCC(=O)N(CC(C)C)c3c(N)n(Cc4ccccc4)c(=O)[nH]c3=O)[nH]c2c1 | ? | 2.4% | -0.5% | 11.5% | 7.0% | -1.1%
Cc1ccc(CNC(=O)C2CCN(S(=O)(=O)c3cc(-c4noc(C)n4)ccc3C)CC2)cc1 | 4.61µM* | 0.5% | . | 8.1% | 2.59µM* | -2.4%
CC(C)c1cnc2c(c1SCC(=O)N1CCCCC1)c(=O)n(C)c(=O)n2C | 23.1µM* | 8.1% | . | 19.4% | ? | 9.8%
NC(=O)/C=C\C(=O)Nc1cccc(C(F)(F)F)c1 | 5.17µM* | 4.0% | -16.4% | -17.4% | 20.6µM* | 4.2%
CCc1ccc(C2C(C(=O)Nc3ccccc3C)=C(C)Nc3nc(SCc4cccc(OC)c4)nn32)cc1 (stereo not drawn) | -5.3% | 3.4% | . | 10.6% | -18.5% | 1.4%
Cn1c(=O)c2c(nc(CN3CCN(Cc4ccccc4)CC3)n2Cc2ccccc2)n(C)c1=O | . | 4.1% | . | . | . | -5.9%
C#Cc1ccc(NC(=O)C2(C)CCN2C(=O)Cc2ccc(C(C)(C)C)cc2)cc1 (stereo not drawn) | 20.6µM* | . | -6.6% | . | ? | .
C[C@@]12CCC=C[C@H]1[C@H](c1ccc3ccccc3c1Br)N(Cc1ccccc1)C2=O | ? | 5.0% | -18.5% | ? | 18.4µM* | -2.6%
COc1cccc(-c2cn3c(n2)sc2cc(C(=O)NCc4ccccc4F)ccc23)c1 | ? | 3.9% | . | 7.0% | 16.4µM* | -16.0%
COc1ccccc1-c1nnc(-c2ccc(N3CCOCC3)cc2)o1 | ? | -4.4% | -4.5% | 9.3% | 20.6µM* | -22.7%
C=CCc1c(C)[nH]c2c(OC)cccc2c1=S | 13µM* | 4.8% | -2.4% | 0.6% | 18.4µM* | -11.2%
O[C@H]1C[C@H](c2ccccc2)N(CC2CCCCC2)C[C@@H]1n1cc(C2CC2)nn1 | 10.3µM* | . | 1.5% | . | 7.31µM* | .
COc1ccc(NC(=O)C(=O)c2cc(C)n(-c3ccc(C)cc3)c2C)cc1Cl | ? | 8.6% | . | 5.3% | 8.2µM* | -13.8%
Cc1sc2ncnc(N3CCN(S(=O)(=O)c4ccc(C(C)(C)C)cc4)CC3)c2c1C | 9.2µM* | 3.9% | -8.8% | -0.9% | 3.26µM* | -2.1%
Cn1cc(S(=O)(=O)N2CCOCC2)cc1C(=O)Nc1cccc(Cl)c1 | 0.9% | . | -7.0% | 0.7% | -4.7% | -10.0%
CCCCNc1c(-c2ccc(OC)c(SC(C)CC)c2)nc2cc(C)ccn12 (stereo not drawn) | 16.4µM* | 5.8% | -12.8% | -20.0% | 14.6µM* | -28.0%
CC(=O)Nc1cc2c(c(Cl)c1Cl)-c1ccccc1C2=O | -13.2% | . | -14.0% | ? | -18.4% | .
CC(=O)Nc1cccc(-c2ccnc3c2CC(C(=O)Nc2ccccc2)O3)c1 (stereo not drawn) | ? | . | -11.1% | . | ? | .
C[C@H](CO)N1C[C@H](C)[C@@H](CN(C)S(C)(=O)=O)Oc2ccc(NS(=O)(=O)c3ccccc3)cc2C1=O | 11.7% | 0.7% | -9.2% | 20.9% | -6.2% | -1.2%
SMILES | TDP1 cell CPT | TDP1 block | PLK1 PBD inh | VDR inhibitor | TDP1 cell noCPT | KAT2A inh
COc1ccc(COc2ccsc2C(=O)Nc2ccc(Cl)cc2)cc1 | ? | -2.8% | -6.7% | 18.0% | ? | -18.6%
Cc1csc2ncnc(N3CCN(S(=O)(=O)c4cccc(C(F)(F)F)c4)CC3)c12 | 9.2µM* | 1.9% | 3.9% | -9.5% | 3.66µM* | -12.1%
Cc1cc(C)c2nc(-c3ccccn3)cc(C(=O)NCc3cc(C)n(C)n3)c2c1 | -18.2% | 0.0% | 5.0% | -16.8% | ? | -17.8%
CC(=O)Oc1ccc(-c2csc(Nc3cccc(C)n3)n2)cc1 | ? | 4.1% | -11.1% | 0.3% | ? | ?
CCOC(=O)c1cc2sccc2n1CC(=O)c1ccc2c(c1)OCCO2 | 14.6µM* | 0.0% | -9.7% | 3.1% | 13µM* | -9.4%
COC(=O)C(C(=O)OC)c1cc2c(cc1CNS(=O)(=O)c1ccc(C)cc1)OCO2 | -12.5% | . | -3.7% | . | 5.2% | .
CCCNC(=O)CSc1c2c(nc3ccc(Cl)cc13)CCCC2 | ? | 0.0% | . | ? | ? | -4.3%
COc1ccccc1-c1sc2cc3c(cc2c1-c1ccc(OCCN2CCCCC2)cc1)OCO3 | 16.4µM* | 8.1% | -11.8% | 17.6% | 11.6µM* | -9.2%
CC(C)CN(CC(C)C)c1ccc(/C=C/c2nc3ccccc3s2)cc1 | 5.01µM* | . | . | . | 3.55µM* | .
O=C(c1ccc(Br)o1)N1CCN(c2ccc3nnc(-c4ccccc4)n3n2)CC1 | 16.4µM* | 7.6% | -10.0% | -6.8% | 14.6µM* | 1.0%
CC(C)(C)C(=O)NC(=O)Nc1ccccc1C(F)(F)F | 11.7% | -3.8% | -4.7% | -11.2% | -0.2% | -5.0%
